Experimental data published in PubChem BioAssay AID1422 (Emory University Molecular Libraries Screening Center, 2008).
Out of some 260,000 compounds screened, about 1,300 (0.5%) were called active.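 Rule for the calls: active = percent inhibition above 40 after rounding to a whole number; inactive = the rest.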 The entries come from a sample that favours actives as a whole.

target: Prostaglandin E2 receptor EP2 subtype (Homo sapiens) (UniProt P43116); experiment: human EP2 receptor antagonists, primary screen, TR-FRET cAMP, C6 glioma cells (AID 1422); conditions: C6 glioma cells expressing human EP2, cAMP TR-FRET, at 25 µM, stronger effect = higher value; cells stimulated with saturating PGE2 unless noted;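 note: rat C6 glioma host cells with rolipram phosphodiesterase inhibitor present; the protocol text gives 20 µM as final concentration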
Sequence (P43116 whole entry, looked up): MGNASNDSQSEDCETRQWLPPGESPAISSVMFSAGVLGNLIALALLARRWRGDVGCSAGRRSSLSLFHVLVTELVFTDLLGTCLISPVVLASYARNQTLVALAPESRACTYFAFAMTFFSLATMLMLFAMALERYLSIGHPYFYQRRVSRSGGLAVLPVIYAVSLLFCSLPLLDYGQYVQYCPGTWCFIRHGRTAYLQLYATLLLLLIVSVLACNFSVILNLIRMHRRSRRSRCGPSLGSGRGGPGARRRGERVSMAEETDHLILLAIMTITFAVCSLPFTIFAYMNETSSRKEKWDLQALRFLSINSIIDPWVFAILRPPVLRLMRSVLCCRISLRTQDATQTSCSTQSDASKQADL

**Q.** How did the inhibition turn out when CC[C@@](O)(C(=O)O)c1cc2n(c(=O)c1CO)Cc1cc3ccccc3nc1-2 was run?
**A.** 47.7% (active)

**Q.** How did the inhibition turn out when COc1cc(CN2C3CCC2CC(O)(c2ccccc2F)C3)ccc1OC(C)C (stereo not given) was run?
**A.** 6.07% (inactive)

**Q.** COc1ccc(C2=NCC(=O)N(Cc3cccnc3)c3sc4c(c32)CCCC4)cc1 was tested. Which inhibition did it give?
**A.** 7.58% (inactive)

**Q.** COc1ccccc1CN(CCN(C)C)C(=O)Cc1nn(C)c(=O)c2ccccc12 was tested. Which inhibition did it give?
**A.** 8.64% (inactive)

**Q.** With C=CCc1cc(CN2C3CCC2CC(O)(c2nccn2C)C3)cc(OC)c1O (stereo not given) as the compound, how does the inhibition read?
**A.** 10.4% (inactive)

**Q.** For CCn1cc(C(=O)c2ccco2)c2ccccc21, which inhibition is on record?
**A.** 1.27% (inactive)

**Q.** For Cc1ccc(C(C)N2CCNCC2)c(C)c1 (stereo not given), which inhibition is on record?
**A.** 5.45% (inactive)

**Q.** Which inhibition does the source give for C=C1C2CC[C@@]3(C)[C@H](c4ccoc4)OC(=O)C[C@]13O[C@H]1CC(=O)C(C)(C)[C@H](C(OC(C)=O)C(=O)OC)[C@@]21C (stereo not given in full) here?
**A.** 14.4% (inactive)

**Q.** With Cc1nc(-c2ccc(F)cc2)c(CC(=O)N(CCN(C)C)C2CCCCC2)s1 as the compound, how does the inhibition read?
**A.** 2.82% (inactive)

**Q.** Which inhibition does the source give for CC(=O)O[C@H]1CC[C@@]2(C)[C@@H](CC[C@H]3[C@H]2CC(=O)[C@]2(C)[C@@H]3C[C@@H](N3CC3)[C@H]2C(C)=O)C1 here?
**A.** 44% (active)

**Q.** How did the inhibition turn out when COc1cc([C@@H]2c3cc4c(cc3[C@H](OC(C)=O)[C@H]3COC(=O)[C@H]23)OCO4)cc(OC)c1OC was run?
**A.** 14.4% (inactive)

**Q.** With Fc1ccc2c(c1)nnn2C1CCN(Cc2nnnn2C2CCCC2)CC1 as the compound, how does the inhibition read?
**A.** 8.46% (inactive)

**Q.** Which inhibition does the source give for O=C1C[C@@H]2OCC=C3CN4CC[C@]56c7ccccc7N1[C@H]5[C@H]2[C@H]3C[C@H]46 (tested in a mixture with another compound) here?
**A.** 43.4% (active)

**Q.** With CC(=O)O[C@H]1CC[C@@]2(C)C(=CCC3C2CC[C@]2(C)C(=O)CCC32)C1 (stereo not given in full) as the compound, how does the inhibition read?
**A.** 13.5% [setting not given] (inactive)

**Q.** How did the inhibition turn out when c1ccc2[nH]c(C3CCNCC3)nc2c1 was run?
**A.** 6.74% (inactive)
